# Source: PubChem BioAssay (NCATS)
# Results filed as inconclusive are left out. Calls of active or inactive are those of the source. Unless noted, the call rests on the fitted dose curve; in most records, active means well fitted curve in the direction sought with a large enough effect; inconclusive means small, poorly fitted or top-dose-only effect, or another doubt; inactive means no such curve, though single readings can be large; an effect the other way counts as inactive or inconclusive.
# Legend:
# [1] = Primary fluorescence-based thiol-reactive (MSTI) qHTS assay for identification of artifact compounds. (AID 1845221); further: nearly all actives have a fitted effect of over 65% in size; further: potency means the concentration at half of the fitted maximal effect
# In short: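 MSTI probe at 4 uM final in 2% DMSO/PBS pH 7.4; compounds, 1 h at room temperature in dark. Fluorescence Ex/Em 525/598 nm, normalised to Acetyl-MSTI and MSTI, fitted to 4-parameter Hill.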
# [2] = Primary redox qHTS assay for identification of artifact compounds. (AID 1845223);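 further: 0% = DMSO and 100% = reference compound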
# In short: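 Amplex Red (25 uM) and HRP (250 mU/mL) in HBSS, with compounds for 15 min, then 250 uM DTT for 30 min, room temperature, dark. Fluorescence 525/598 nm read; normalized to DMSO and 10 uM DA3003; Hill fit.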
# SKOV3 = assay: Primary qHTS to identify gynecologic anti-cancer compounds using libraries of approved drugs and bioactive compounds (AID 1345084); details: Gynecologic cancer cell panel viability, ATPlite luminescence, 48 h; series mostly up to 57.5 µM; further: nearly all actives have a fitted effect of over 55% in size; further: potency means the concentration at half of the fitted maximal effect
# In short: (§1)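 Cells, 1,000 per well, plated 16 h, then exposed 48 h at 37 C to compounds. Viability by ATPlite luminescence after 15 min at room temperature.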
# [3] = target: Cytochrome P450 2D6 (Homo sapiens) (UniProt P10635); assay: Cytochrome P450 family 2 subfamily D member 6 (CYP2D6) small molecule antagonists: luciferase biochemical (cell-free) qHTS assay (AID 1645840; active means well fitted curve in the direction sought with a large enough effect in the repeat runs; an effect the other way counts as inactive or inconclusive; further: potency means the concentration at half of the fitted maximal effect; nearly all actives have a fitted effect of over 55% in size)
# In short: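 P450-Glo luminescent screen: recombinant CYP2D6 enzyme–proluciferin substrate mix preincubated with compound 10 min at room temperature, then NADPH regeneration added for 1 h at room temperature. Detection reagent added for 20 min; luciferin light read as relative luminescence units.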
# [4] = target: Cytochrome P450 2C9 (Homo sapiens) (UniProt P11712); assay: Cytochrome P450 family 2 subfamily C member 9 (CYP2C9) small molecule antagonists: luciferase biochemical (cell-free) qHTS assay (AID 1645842; active means well fitted curve in the direction sought with a large enough effect in the repeat runs; an effect the other way counts as inactive or inconclusive; further: nearly all actives have a fitted effect of over 55% in size; further: potency means the concentration at half of the fitted maximal effect; on activity change, negative = inhibition: on the % scale 0 is the no-effect control and ±100 the full control effect)
# In short: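 Luminescence, after 20 min with luciferin detection reagent, reflected CYP2C9 turnover during a 1 h NADPH-driven reaction at 37C. Enzyme-substrate mix contained 0.4% bovine serum albumin and was preincubated with compound 10 min at room temperature.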
# [5] = target: Catechol O-methyltransferase (Homo sapiens) (UniProt P21964); assay: Confirmatory Screen for Target Class Profiling of Small Molecule Inhibitors of Methyltransferases (AID 1745852); details: MTase-Glo luminescence, SAH detection, recombinant enzyme; measured here: COMT max response; stronger effect = lower value; on activity change, negative = inhibition: on the % scale 0 is the no-effect control and ±100 the full control effect
# [6] = target: Guanidinoacetate N-methyltransferase (Homo sapiens) (UniProt Q14353); assay: as above; details: activity change, negative = inhibition: at 57.3 µM (top of the series) unless noted
# [7] = target: Nicotinamide N-methyltransferase (Homo sapiens) (UniProt P40261); assay: as above; details: MTase-Glo luminescence, SAH detection, recombinant enzyme; measured here: NNMT max response; stronger effect = lower value
# [8] = target: Phenylethanolamine N-methyltransferase (Homo sapiens) (UniProt P11086); assay: as above; details: MTase-Glo luminescence, SAH detection, recombinant enzyme; measured here: PNMT max response; stronger effect = lower value
# PA-1 = assay: Primary qHTS to identify gynecologic anti-cancer compounds using libraries of approved drugs and bioactive compounds (AID 1345084); details: Gynecologic cancer cell panel viability, ATPlite luminescence, 48 h; series mostly up to 57.5 µM; further: nearly all actives have a fitted effect of over 55% in size; further: potency means the concentration at half of the fitted maximal effect
# In short: as §1
# CAOV3 = assay: as above; details: Gynecologic cancer cell panel viability, ATPlite luminescence, 48 h; series mostly up to 57.5 µM
# In short: as §1
# [9] = Primary qHTS for small molecule stabilizers of the endoplasmic reticulum resident proteome: Secreted ER Calcium Modulated Protein (SERCaMP) assay (AID 1508630); further: on the % scale 0 is the no-effect control and ±100 the full control effect
# In short: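 GLuc-SERCaMP-expressing SH-SY5Y cells, pretreated 16 h with compound, are challenged with thapsigargin to empty ER calcium stores; after 4 h, coelenterazine is added directly to the medium and luminescence is imaged.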
# Chain of Catechol O-methyltransferase (Homo sapiens) (P21964 whole entry, looked up): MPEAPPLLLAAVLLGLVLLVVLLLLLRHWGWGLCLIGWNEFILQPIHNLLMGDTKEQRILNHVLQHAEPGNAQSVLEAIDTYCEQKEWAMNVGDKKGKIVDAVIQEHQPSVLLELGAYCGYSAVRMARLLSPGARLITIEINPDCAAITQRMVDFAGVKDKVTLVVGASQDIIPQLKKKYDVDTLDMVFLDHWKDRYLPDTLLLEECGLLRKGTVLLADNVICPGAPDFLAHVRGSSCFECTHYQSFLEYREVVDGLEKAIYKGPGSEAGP
# Chain of Phenylethanolamine N-methyltransferase (Homo sapiens) (P11086 whole entry, looked up): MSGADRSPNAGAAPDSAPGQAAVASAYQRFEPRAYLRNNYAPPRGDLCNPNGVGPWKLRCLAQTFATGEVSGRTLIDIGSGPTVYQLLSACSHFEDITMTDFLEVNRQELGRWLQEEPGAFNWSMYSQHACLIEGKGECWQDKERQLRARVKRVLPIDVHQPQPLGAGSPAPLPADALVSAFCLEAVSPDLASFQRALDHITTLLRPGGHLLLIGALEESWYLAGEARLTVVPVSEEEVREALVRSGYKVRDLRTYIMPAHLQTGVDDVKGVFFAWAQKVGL
# Chain of Nicotinamide N-methyltransferase (Homo sapiens) (P40261 whole entry, looked up): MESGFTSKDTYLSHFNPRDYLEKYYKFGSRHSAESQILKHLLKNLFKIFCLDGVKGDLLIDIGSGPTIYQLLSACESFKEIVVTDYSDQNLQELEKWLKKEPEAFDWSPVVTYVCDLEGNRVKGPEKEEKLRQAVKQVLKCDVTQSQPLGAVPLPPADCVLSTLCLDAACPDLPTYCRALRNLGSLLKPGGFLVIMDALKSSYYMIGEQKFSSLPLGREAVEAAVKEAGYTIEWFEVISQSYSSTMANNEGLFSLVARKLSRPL
# Chain of Cytochrome P450 2C9 (Homo sapiens) (P11712 whole entry, looked up): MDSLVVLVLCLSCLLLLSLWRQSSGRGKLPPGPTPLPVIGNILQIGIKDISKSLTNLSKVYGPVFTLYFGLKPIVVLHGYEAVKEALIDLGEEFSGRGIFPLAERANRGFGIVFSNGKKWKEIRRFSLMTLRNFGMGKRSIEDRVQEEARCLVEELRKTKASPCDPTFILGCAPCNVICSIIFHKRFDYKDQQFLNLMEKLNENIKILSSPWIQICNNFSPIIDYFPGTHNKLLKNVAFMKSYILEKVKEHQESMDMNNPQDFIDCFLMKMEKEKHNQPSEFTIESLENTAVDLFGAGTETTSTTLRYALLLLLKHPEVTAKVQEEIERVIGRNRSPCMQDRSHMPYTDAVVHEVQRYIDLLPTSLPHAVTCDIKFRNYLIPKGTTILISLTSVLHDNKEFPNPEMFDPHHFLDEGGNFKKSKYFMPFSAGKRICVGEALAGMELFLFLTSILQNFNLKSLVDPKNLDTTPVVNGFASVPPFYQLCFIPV
# Chain of Cytochrome P450 2D6 (Homo sapiens) (P10635 whole entry, looked up): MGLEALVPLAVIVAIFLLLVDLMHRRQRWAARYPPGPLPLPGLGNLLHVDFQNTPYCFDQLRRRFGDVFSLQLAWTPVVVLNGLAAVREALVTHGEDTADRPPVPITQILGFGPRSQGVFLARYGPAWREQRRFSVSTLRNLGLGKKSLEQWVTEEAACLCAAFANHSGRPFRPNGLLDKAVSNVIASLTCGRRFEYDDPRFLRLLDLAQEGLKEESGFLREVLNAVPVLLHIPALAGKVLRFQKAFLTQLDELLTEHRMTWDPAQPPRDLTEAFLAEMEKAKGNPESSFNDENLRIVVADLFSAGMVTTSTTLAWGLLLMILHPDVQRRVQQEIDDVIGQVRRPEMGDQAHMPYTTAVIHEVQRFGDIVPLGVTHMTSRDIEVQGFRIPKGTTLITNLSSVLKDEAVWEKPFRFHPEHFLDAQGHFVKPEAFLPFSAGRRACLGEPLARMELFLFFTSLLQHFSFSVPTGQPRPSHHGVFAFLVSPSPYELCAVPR
compound,measurement,setting,value
COC1CC(=O)C23C(=O)NC(CC(C)C)C2C(C)C(C)=CC3/C=C(\C)CCC(O)C1O (configuration not stated),Potency,[1],inactive
same,Potency,[2],inactive
same,Potency,SKOV3,inactive
O=C(Nc1ncc(SCCN2CCCC2)s1)C1(c2ccc(S(=O)(=O)C3CC3)cc2)CC1C1CCCCC1 (configuration not stated),Potency,[3],21.3 µM (active)
same,Potency,[4],19 µM (active)
CCN1CCC[C@@H]1CNC(=O)c1ccc2c(c1)NC(=O)/C(=C/c1ccccc1F)S2,Potency,[4],12 µM (active)
same,activity,[5],-24.5%
same,"activity change, negative = inhibition",[6],-8.4%
same,activity,[7],-32%
same,activity,[8],-20.2%
same,Potency,[2],inactive
O=C(C1=CCN2c3c(cccc31)OC[C@H]2CN1CCOCC1)c1cccc2ccccc12,Potency,[1],inactive
c1ccc(Cn2c(-c3ccc(OCC(C4CCNCC4)n4c(-c5ccccc5)nc5ccccc54)cc3)nc3ccccc32)cc1 (configuration not stated),activity,[5],-14.2%
same,"activity change, negative = inhibition",[6],-5.98%
same,activity,[7],-61.3%
same,activity,[8],-1.77%
same,Potency,[2],inactive
same,Potency,PA-1,inactive
CCOP(=O)(Cc1ccc(C(=O)Nc2ccc(Br)cc2C#N)cc1)OCC,Potency,[1],inactive
same,Potency,CAOV3,inactive
same,Potency,PA-1,inactive
O=C(O)c1ccc(O)c2ncc(N3CCCN(CCc4cccc5ccccc45)CC3)cc12,activity,[5],15.8%
same,"activity change, negative = inhibition",[6],8.48%
same,activity,[7],-19.7%
same,activity,[8],-64.3%
C=C(C(=O)O)C1CC2=C(C)C(=O)CC2C(C)CC1O (configuration not stated),Potency,[1],26.7 µM (active)
same,Potency,[2],inactive
same,Potency,SKOV3,inactive
N#Cc1ccc2c(c1)CCN(CCC1CCC(NC(=O)c3ccnc4ccccc34)CC1)C2 (configuration not stated),Potency,[1],inactive
same,Potency,PA-1,inactive
same,Potency,SKOV3,22.4 µM (active)
C=C(C)C(=O)O[C@H]1[C@H]2C(=C)C(=O)O[C@@H]2C[C@@H](C)[C@@H]2O[C@@H]2C(=O)[C@](C)(O)[C@@H]1OC(C)=O,Potency,[2],inactive
same,Potency,SKOV3,2.51 µM (active)
C=C1C(=O)O[C@@H]2C[C@@]3(C)CCC[C@H](C)C3=C[C@H]12,Potency,[1],inactive
same,Potency,[2],inactive
same,Potency,PA-1,inactive
COc1cc2nc(N3CCN(C)CC3)nc(NC3CCN(Cc4ccccc4)CC3)c2cc1OC,activity,[5],-1.25%
same,"activity change, negative = inhibition",[6],9.72%
same,activity,[7],-9.04%
same,activity,[8],0.903%
same,Potency,[1],inactive
Clc1ccccc1CNCC1CCC(CNCc2ccccc2Cl)CC1 (configuration not stated),Potency,[9],inactive
same,Potency,[3],0.151 µM (active)
same,Potency,[4],inactive
same,Potency,[1],inactive
O=C(/C=C/n1cnc(-c2cc(C(F)(F)F)cc(C(F)(F)F)c2)n1)NNc1cnccn1,Potency,[1],inactive
same,Potency,PA-1,10 µM (active)
